# Reference: the supplement of paper PMC10849652
# Targets with a hit are over-represented here; the source holds about 7,900 in all. About 0.6% of all pairs of compound and target were hits. Values without a mark were called inactive.
# Tests used:
# Assay in all cases: log2 fold change, soluble protein after heating vs DMSO (PISA); higher = thermal stabilisation; K562 cells, 10 uM, 30 min; active = over 0.2 and 3.5 SD of the protein, either way, in both replicates (recomputed)
# [1] = compound: CS(=O)(=O)c1ccc(-c2cnc(N)c(C(=O)Nc3ccccc3)n2)cc1
# How it was run: (§1)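 Soluble protein was quantified by TMTpro 16plex LC-MS/MS after channel sums were equalised. It was obtained as the supernatant after 21,000xg for 90 min from pooled aliquots of K562 cells (2×10^6 cells/mL, 10 μM compound, 30 min) heated for 3 min across 48°C-58°C and extracted in PBS with 0.5% NP-40 at 4°C. Thermal stability values are relative to control samples and come from duplicates. They are given as log2 fold changes.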
# [2] = compound: C[C@@H](Oc1cc(-c2cnn(C3CCNCC3)c2)cnc1N)c1c(Cl)ccc(F)c1Cl [crizotinib]
# How it was run: as §1
# [3] = compound: C[C@@H]1COCCN1C2=NC(=NC(=C2)C3(CC3)S(=O)(=O)C)C4=C5C=CNC5=CC=C4
# How it was run: as §1
# [4] = compound: C[C@H](C1=CC=C(C=C1)C(=O)NC2=C3C=CNC3=NC=C2)N
# How it was run: as §1
# [5] = compound: C[C@H](Nc1ncnc2nc[nH]c12)c1cc2cccc(Cl)c2c(=O)n1-c1ccccc1 [duvelisib]
# How it was run: as §1
# [6] = compound: Cc1cc(Nc2cc(CN3CCOCC3)c3nc(C)c(Cc4ccc(Cl)cc4F)n3n2)n[nH]1 [gandotinib]
# How it was run: as §1
# [7] = compound: Cc1cc(Nc2cc(N3CCN(C)CC3)nc(Sc3ccc(NC(=O)C4CC4)cc3)n2)n[nH]1 [tozasertib]
# How it was run: as §1
# [8] = compound: Cc1cc(SCc2sc(-c3ccc(C(F)(F)F)cc3)nc2C)ccc1OCC(=O)O
# How it was run: as §1
# [9] = compound: Cc1ccc(-n2nc(C(C)(C)C)cc2NC(=O)Nc2ccc(OCCN3CCOCC3)c3ccccc23)cc1 [doramapimod]
# How it was run: as §1
# [10] = compound: Cc1ccc(C(=O)N(CCCN)[C@@H](c2nc3cc(Cl)ccc3c(=O)n2Cc2ccccc2)C(C)C)cc1 [ispinesib]
# How it was run: as §1
# [11] = compound: Cc1ccc(NC(=O)c2ccc(CN3CC[C@H](N(C)C)C3)c(C(F)(F)F)c2)cc1Nc1nccc(-c2cncnc2)n1 [bafetinib]
# How it was run: as §1
# [12] = compound: Cc1cccc(CC(=O)N2CCc3c2ccc(-c2cn(C)c4ncnc(N)c24)c3F)n1
# How it was run: as §1
# [13] = compound: Cc1cn(-c2cc(NC(=O)c3ccc(C)c(Nc4nccc(-c5cccnc5)n4)c3)cc(C(F)(F)F)c2)cn1 [nilotinib]
# How it was run: as §1
# [14] = compound: Cc1nc(Nc2n[nH]c3c2CN(C(=O)N[C@H](CN(C)C)c2ccccc2)C3(C)C)c2sccc2n1
# How it was run: as §1
# [15] = compound: Cc1nc(Nc2ncc(C(=O)Nc3c(C)cccc3Cl)s2)cc(N2CCN(CCO)CC2)n1 [dasatinib]
# How it was run: as §1
# [16] = compound: Cc1ncc(-c2ccnc(Nc3ccc(S(C)(=O)=O)cc3)n2)n1C(C)C
# How it was run: as §1
# [17] = compound: Cn1cc(-c2ccc3c(c2)CCN3C(=O)Cc2cccc(C(F)(F)F)c2)c2c(N)ncnc21
# How it was run: as §1
# [18] = compound: Cn1cc(-c2ccc3nnc(C(F)(F)c4ccc5ncccc5c4)n3n2)cn1
# How it was run: as §1
# [19] = compound: Cn1cncc1[C@@](N)(c1ccc(Cl)cc1)c1ccc2c(c1)c(-c1cccc(Cl)c1)cc(=O)n2C [tipifarnib]
# How it was run: as §1
# [20] = compound: FC(F)(F)c1ccc(/C=C/c2nc(COc3ccc(CCCCn4ccnn4)cc3)co2)cc1 [mubritinib]
# How it was run: as §1
# UniProt Q8WUX2, sequence (Q8WUX2 whole entry, looked up): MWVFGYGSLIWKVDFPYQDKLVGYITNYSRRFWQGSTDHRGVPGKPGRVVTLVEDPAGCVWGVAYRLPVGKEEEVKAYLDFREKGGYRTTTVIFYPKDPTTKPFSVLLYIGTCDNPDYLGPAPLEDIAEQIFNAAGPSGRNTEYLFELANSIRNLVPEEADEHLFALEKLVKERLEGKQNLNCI
# UniProt P46109, sequence (P46109 whole entry, looked up): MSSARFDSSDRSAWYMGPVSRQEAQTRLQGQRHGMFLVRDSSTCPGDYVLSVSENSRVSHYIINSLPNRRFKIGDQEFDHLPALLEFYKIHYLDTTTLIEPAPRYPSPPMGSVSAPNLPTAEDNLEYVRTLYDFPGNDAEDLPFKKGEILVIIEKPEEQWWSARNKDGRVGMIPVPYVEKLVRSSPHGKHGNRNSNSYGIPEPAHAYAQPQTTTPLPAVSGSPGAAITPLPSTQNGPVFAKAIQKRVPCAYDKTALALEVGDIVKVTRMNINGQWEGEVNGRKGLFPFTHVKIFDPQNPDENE
# UniProt P20674, sequence (P20674 whole entry, looked up): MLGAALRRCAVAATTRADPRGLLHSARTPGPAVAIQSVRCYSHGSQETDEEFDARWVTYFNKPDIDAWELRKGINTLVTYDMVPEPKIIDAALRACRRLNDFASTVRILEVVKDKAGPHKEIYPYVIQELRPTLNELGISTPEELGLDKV
# UniProt Q13137, sequence (Q13137 whole entry, looked up): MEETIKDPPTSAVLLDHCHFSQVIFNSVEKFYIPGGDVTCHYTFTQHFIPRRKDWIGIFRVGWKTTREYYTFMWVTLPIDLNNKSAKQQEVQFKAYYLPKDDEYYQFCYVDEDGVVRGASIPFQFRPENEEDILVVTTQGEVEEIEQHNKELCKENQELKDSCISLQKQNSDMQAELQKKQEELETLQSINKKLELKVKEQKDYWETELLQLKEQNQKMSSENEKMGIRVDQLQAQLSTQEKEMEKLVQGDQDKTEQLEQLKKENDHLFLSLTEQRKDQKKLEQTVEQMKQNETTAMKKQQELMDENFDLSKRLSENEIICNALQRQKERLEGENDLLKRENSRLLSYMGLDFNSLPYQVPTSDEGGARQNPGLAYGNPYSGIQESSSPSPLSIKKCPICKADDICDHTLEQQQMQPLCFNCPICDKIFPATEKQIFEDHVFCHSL
# UniProt P68400, sequence (P68400 whole entry, looked up): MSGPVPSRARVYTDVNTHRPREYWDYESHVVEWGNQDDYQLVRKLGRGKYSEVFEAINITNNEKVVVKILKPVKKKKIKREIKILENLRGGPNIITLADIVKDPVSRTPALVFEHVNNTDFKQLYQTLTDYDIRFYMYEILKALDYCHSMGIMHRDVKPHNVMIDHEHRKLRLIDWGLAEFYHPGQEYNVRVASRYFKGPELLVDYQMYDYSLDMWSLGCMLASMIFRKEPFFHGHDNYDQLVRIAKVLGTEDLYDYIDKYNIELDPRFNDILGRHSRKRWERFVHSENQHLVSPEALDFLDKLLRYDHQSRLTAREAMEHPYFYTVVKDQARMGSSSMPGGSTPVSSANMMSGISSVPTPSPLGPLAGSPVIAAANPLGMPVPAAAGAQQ
# UniProt Q9Y5S2, sequence (Q9Y5S2 whole entry, looked up): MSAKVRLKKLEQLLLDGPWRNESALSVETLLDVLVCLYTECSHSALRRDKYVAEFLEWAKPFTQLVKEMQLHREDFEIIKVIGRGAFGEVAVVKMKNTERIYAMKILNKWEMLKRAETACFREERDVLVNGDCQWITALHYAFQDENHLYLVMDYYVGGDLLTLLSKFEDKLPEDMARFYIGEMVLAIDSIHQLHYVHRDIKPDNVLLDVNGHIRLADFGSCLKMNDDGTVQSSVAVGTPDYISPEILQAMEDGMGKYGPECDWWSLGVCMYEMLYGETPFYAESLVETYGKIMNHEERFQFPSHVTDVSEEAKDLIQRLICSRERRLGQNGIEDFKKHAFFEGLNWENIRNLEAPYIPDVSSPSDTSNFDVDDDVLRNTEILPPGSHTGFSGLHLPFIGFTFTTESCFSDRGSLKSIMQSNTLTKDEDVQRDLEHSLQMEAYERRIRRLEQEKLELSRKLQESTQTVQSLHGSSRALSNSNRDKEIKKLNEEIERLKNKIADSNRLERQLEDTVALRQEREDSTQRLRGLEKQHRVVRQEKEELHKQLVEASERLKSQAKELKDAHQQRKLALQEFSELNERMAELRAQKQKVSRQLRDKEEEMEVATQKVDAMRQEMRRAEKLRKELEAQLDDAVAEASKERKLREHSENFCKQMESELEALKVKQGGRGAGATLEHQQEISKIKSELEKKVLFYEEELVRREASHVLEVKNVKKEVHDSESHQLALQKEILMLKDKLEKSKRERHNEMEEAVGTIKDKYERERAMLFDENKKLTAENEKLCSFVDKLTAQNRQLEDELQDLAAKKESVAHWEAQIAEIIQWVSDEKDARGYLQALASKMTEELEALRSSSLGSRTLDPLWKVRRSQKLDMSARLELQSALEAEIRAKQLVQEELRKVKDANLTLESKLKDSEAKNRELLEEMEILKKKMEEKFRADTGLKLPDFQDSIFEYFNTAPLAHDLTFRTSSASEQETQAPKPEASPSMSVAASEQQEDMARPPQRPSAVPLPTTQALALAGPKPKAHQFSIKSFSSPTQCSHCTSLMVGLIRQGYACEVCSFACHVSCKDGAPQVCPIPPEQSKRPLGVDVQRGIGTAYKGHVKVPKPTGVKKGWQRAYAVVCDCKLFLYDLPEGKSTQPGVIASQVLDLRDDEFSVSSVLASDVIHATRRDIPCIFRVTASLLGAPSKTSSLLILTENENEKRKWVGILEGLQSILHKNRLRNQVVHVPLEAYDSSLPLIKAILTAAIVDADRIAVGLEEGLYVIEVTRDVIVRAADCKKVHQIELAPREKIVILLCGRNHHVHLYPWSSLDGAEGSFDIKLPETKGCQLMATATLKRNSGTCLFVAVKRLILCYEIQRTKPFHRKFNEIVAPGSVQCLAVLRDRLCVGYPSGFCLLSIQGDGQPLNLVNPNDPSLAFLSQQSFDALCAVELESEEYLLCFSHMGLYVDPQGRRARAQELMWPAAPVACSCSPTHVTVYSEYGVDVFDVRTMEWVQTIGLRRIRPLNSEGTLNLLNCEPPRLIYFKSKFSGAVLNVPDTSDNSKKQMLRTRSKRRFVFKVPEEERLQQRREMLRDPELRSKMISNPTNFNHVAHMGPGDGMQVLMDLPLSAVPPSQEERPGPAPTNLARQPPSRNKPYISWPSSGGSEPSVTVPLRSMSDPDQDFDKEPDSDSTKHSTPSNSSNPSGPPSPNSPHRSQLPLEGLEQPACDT
# UniProt Q99807, sequence (Q99807 whole entry, looked up): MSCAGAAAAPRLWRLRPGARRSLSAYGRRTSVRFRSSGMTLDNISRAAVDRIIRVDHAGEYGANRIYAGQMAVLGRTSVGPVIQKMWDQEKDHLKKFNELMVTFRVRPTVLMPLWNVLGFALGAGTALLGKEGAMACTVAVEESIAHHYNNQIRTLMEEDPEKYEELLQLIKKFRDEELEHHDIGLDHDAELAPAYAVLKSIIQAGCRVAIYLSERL
# UniProt Q9NXV6, sequence (Q9NXV6 whole entry, looked up): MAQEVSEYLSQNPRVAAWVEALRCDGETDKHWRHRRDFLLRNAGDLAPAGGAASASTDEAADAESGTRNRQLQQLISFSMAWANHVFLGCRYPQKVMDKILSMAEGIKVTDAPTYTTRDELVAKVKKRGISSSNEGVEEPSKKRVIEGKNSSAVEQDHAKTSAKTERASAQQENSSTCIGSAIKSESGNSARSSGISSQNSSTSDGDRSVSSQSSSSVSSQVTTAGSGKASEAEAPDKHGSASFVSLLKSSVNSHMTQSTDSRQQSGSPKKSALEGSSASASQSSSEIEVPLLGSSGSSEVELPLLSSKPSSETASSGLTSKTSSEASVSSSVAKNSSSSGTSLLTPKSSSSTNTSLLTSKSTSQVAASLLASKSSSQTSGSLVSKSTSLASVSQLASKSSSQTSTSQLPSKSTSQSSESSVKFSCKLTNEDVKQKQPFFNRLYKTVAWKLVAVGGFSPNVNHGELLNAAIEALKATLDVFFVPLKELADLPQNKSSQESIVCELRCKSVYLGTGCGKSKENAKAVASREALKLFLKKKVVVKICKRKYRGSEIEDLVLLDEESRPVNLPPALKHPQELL
# UniProt P08962, sequence (P08962 whole entry, looked up): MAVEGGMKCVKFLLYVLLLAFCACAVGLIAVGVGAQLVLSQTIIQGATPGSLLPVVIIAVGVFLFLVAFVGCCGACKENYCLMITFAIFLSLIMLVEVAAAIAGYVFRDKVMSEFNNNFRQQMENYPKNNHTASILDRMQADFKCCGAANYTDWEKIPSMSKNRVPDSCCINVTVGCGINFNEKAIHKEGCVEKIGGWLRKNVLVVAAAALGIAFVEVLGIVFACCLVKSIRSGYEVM
# UniProt Q12996, sequence (Q12996 whole entry, looked up): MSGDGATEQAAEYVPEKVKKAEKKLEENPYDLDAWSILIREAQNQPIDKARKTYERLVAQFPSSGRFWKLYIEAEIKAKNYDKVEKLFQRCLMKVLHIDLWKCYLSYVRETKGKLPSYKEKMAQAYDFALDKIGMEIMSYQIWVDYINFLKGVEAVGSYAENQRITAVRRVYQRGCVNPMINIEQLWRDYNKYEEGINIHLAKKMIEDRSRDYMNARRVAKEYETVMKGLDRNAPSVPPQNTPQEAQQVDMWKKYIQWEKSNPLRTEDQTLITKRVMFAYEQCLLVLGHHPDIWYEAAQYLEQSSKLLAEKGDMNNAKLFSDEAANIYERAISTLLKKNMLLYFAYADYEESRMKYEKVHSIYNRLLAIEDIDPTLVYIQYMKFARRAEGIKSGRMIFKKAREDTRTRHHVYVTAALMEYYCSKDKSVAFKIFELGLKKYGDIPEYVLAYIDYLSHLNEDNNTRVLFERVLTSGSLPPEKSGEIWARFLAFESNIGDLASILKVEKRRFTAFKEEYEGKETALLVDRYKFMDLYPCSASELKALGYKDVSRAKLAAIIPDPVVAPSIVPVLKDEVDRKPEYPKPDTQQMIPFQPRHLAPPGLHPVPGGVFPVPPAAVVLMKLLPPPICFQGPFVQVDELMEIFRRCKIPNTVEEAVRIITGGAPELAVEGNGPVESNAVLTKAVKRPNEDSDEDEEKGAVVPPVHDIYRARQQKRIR
Target,log2 fold change [1],log2 fold change [2],log2 fold change [3],log2 fold change [4],log2 fold change [5],log2 fold change [6],log2 fold change [7],log2 fold change [8],log2 fold change [9],log2 fold change [10],log2 fold change [11],log2 fold change [12],log2 fold change [13],log2 fold change [14],log2 fold change [15],log2 fold change [16],log2 fold change [17],log2 fold change [18],log2 fold change [19],log2 fold change [20]
CD63 (UniProt P08962),0.039,-0.076,0.009,-0.013,0.014,-0.023,-0.007,-0.022,0.033,-0.092,-0.069,-0.059,-0.023,0.074,0.021,0.002,-0.047,0.002,0.043,-0.003
CDK9 isoform 2 (UniProt P50750),-0.017,-0.103,-0.075,0.189,-0.076,-0.054,-0.031,0.03,0.066,-0.013,0.039,0.108,-0.045,-0.059,-0.011,0.22,-0.091,-0.013,0.068,-0.067
CA8 (UniProt P35219),0.003,-0.008,0.117,-0.06,0.1,-0.064,0.122,0.096,-0.066,0.103,-0.042,0.079,0.006,-0.017,-0.187,-0.01,0.083,-0.063,-0.064,0.06
COQ7 (UniProt Q99807),0.113,-0.163,0.062,0.007,0.067,-0.359 (active),-0.05,0.019,0.009,-0.181,-0.168,-0.062,0.006,-0.103,-0.006,-0.033,0.055,0.095,0.029,0.055
CSNK1D (UniProt P48730),0.12,-0.103,-0.246,0.055,-0.039,0.054,-0.028,0.069,0.109,-0.116,0.1,0.064,-0.025,0.073,0.119,0.241,-0.083,-0.042,0.051,-0.148
CHEK1 (UniProt O14757),0.011,-0.116,0.044,0.049,0.059,-0.122,-0.023,0.008,-0.009,0.039,-0.053,0.02,-0.05,-1.17 (active),-0.064,0.002,0.021,-0.022,0.005,0.048
CALCOCO2 isoform 4 (UniProt Q13137),0.026,-0.355 (active),-0.106,0.024,0.042,0.071,0.115,-0.037,-0.002,-0.262,-0.647 (active),-0.061,-0.039,0.038,0.01,0.1,-0.013,-0.035,-0.015,-0.025
CHAC2 (UniProt Q8WUX2),0.026,0.048,0.021,-0.071,0.04,-0.014,0.059,0.008,-0.021,0.071,-0.052,-0.003,0.078,-0.153,0.012,0.012,-0.004,-0.006,-0.037,0.045
CRKL (UniProt P46109),0.037,-1.34 (active),0.008,-0.045,0.075,-0.027,-0.357,0.012,-0.024,0.046,-1.41 (active),0.013,-1.34 (active),-0.054,-2.17 (active),0.023,0.004,0.028,0.024,0.049
CCNT1 (UniProt O60563),-0.124,-0.088,-0.098,0.13,-0.076,-0.1,-0.075,0.076,0.181,-0.277,0.062,0.036,0.027,-0.272,-0.016,-0.301,-0.051,-0.122,0.142,-0.093
CSTF3 (UniProt Q12996),0.004,-0.07,0.025,0.019,0.061,0,-0.021,-0.031,-0.022,0.082,-0.004,0.044,-0.044,0.176,-0.021,0.158,-0.009,-0.01,0.009,0.019
CSNK2A1 (UniProt P68400),0.055,-0.04,0.016,-0.17,0.01,0.043,-0.004,0.005,-0.022,0.029,-0.02,-0.073,0.032,0.019,-0.03,-0.055,-0.019,0.035,0.03,-0.019
CDK5RAP1 (UniProt Q96SZ6),0.005,0.041,0.033,0.031,-0.006,0.033,0.003,-0.025,0.05,0.048,-0.052,-0.058,0,-0.008,0.175,-0.006,0.044,0.017,0.031,-0.03
CDC42BPB (UniProt Q9Y5S2),0.068,0.056,-0.031,-0.149,0.012,0.029,0.112,0.005,0.01,-0.148,0.22,-0.034,0.062,-0.118,-0.029,0.106,-0.054,-0.017,0.094,0.177
CDKN2AIP (UniProt Q9NXV6),-0.053,0.01,-0.132,-0.004,0.031,-0.012,-0.024,0.021,-0.019,0.048,0.034,0.021,-0.021,0.034,-0.041,0.015,-0.049,-0.012,0.046,-0.011
COX5A (UniProt P20674),-0.011,0.245,0.109,-0.092,0.249,0.12,0.029,0.011,-0.039,0.411 (active),-0.079,-0.003,0.067,-0.023,0.06,-0.067,0.109,0.422 (active),0.103,0.021
